SMILES strings stand for the structures. Inconclusive results are not listed. The list shows a part of the results. Calls of active or inactive are those of the source. Unless noted, calls come from the whole dose curve; as a rule, active = well fitted curve in the direction sought with a large enough effect; inconclusive = small, poorly fitted or top-dose-only effect, or another doubt; inactive = no such curve, though single readings can be large; an effect the other way counts as inactive or inconclusive.

The text below walks through data of PubChem BioAssay (NCATS).

For test [1], the target named is Ferritin light chain (Equus caballus) (UniProt P02791). Kind of test: qHTS Validation Assay for Identification of Novel General Anesthetics (AID 2323). Summed up:
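Horse-spleen apoferritin (10 uM) in PBS with 50% saturated 1-aminoanthracene; compounds pin-transferred, 10 min at room temperature. Fluorescence read at 380/535 nm, normalized to free 1-AMA and 1-AMA/apoferritin values; four-parameter Hill fit.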

For test [2], the target named is ATP-dependent DNA helicase Q1 (Homo sapiens) (UniProt P46063). Kind of test: qHTS Validation Assay for Inhibitors of RecQ-Like Dna Helicase 1 (RECQ1) (AID 2353). The essentials: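 RECQ1T1 50 nM; forked duplex (20 bp + 30-nt ss tails) 200 nM, ATP 2 mM final; pH 8.0, 2 mM MgCl2, 2.5 ug/ml poly(dI-dC); 15 min compound preincubation; discontinuous kinetic read over 2 h at RT.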
Chain of ATP-dependent DNA helicase Q1 (Homo sapiens) (P46063 whole entry, looked up): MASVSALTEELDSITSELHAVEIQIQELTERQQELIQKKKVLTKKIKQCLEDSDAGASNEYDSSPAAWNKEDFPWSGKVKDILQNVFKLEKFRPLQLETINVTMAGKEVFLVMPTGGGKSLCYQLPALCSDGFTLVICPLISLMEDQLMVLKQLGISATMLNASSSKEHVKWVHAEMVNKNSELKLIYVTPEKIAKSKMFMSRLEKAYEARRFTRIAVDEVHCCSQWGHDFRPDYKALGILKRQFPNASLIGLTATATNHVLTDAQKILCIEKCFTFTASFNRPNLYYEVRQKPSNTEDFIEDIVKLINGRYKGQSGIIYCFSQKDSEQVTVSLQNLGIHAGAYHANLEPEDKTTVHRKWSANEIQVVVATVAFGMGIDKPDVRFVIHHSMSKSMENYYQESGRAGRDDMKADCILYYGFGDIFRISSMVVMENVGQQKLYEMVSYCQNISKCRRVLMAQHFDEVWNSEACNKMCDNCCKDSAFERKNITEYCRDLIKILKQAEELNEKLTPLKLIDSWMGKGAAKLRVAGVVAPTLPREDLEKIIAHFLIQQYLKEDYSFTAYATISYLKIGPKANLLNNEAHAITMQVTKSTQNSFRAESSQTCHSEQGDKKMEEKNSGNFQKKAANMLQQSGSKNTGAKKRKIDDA

The target of test [3] is RecQ-like DNA helicase BLM (Homo sapiens) (UniProt P54132). Kind of test: qHTS Validation Assay for Inhibitors of Bloom's syndrome helicase (BLM) (AID 2364). Summed up: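 BLM 50 nM in 25 mM Tris-HCl pH 8.0, 5 mM NaCl, 2 mM MgCl2, 1 mM DTT, 0.01% Tween-20, 2.5 ug/ml poly(dI-dC); 15 min cpd preinc, RT. Start: 200 nM forked DNA + 2 mM ATP (final). TAMRA read, 2 reads 2 h apart.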
Chain of RecQ-like DNA helicase BLM (Homo sapiens) (P54132 whole entry, looked up): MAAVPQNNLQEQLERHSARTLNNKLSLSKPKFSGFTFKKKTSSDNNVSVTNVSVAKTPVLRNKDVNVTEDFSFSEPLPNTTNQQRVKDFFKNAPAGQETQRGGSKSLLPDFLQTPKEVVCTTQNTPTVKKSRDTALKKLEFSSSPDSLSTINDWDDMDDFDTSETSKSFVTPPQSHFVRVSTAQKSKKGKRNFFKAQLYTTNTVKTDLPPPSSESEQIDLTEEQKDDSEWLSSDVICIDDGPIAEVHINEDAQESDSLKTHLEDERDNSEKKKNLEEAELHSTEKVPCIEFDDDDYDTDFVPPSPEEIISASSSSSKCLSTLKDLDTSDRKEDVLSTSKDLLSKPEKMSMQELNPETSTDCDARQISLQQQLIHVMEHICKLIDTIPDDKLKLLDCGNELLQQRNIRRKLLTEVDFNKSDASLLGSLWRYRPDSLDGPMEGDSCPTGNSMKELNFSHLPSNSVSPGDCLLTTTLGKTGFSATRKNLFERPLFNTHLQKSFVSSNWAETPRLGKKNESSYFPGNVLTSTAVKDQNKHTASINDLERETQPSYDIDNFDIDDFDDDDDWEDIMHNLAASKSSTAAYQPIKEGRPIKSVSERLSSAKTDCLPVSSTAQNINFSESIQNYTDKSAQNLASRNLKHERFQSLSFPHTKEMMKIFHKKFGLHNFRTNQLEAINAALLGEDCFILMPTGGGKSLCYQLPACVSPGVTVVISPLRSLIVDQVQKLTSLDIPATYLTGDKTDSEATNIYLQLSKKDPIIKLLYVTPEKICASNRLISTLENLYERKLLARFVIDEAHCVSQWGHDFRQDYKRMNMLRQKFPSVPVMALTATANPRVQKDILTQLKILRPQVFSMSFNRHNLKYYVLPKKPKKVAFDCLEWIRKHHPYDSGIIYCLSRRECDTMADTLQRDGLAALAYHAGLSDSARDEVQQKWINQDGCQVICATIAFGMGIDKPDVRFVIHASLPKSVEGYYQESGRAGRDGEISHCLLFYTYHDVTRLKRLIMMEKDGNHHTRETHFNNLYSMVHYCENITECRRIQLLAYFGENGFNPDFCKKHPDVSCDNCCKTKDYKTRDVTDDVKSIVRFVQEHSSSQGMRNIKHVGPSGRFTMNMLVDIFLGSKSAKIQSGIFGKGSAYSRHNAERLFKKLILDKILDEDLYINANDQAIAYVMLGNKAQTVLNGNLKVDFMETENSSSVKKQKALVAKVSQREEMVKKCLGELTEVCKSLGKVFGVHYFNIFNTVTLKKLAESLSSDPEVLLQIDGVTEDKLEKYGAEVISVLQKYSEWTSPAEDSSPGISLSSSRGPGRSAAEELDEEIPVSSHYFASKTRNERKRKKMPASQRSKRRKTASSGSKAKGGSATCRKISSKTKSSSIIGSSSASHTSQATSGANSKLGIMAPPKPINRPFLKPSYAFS

The nature of test [4]: Cytometric Cell-Based qHTS for Inhibitors of the mTORC1 Signaling Pathway in MEF (Tsc2-/-, p53-/-) Cells (AID 2660).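 Note: Tsc2 and p53 null MEFs carrying empty vector with compound for 24 h; percent of cells above a phospho-rpS6 to PI ratio cutoff in each well.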 Summed up:
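Immunofluorescence qHTS of rpS6 Ser235/236 phosphorylation: MEFs (Tsc2-/-, p53-/-) treated 24 h, 37 C, in DMEM + 10% FBS. Alexa-488 signal normalized to PI count, referenced to rapamycin (7.5 nM) and DMSO; PI cell number recorded for viability.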

Test [5] can be described thus: High Content Imaging Cell-Based qHTS for Inhibitors of the mTORC1 Signaling Pathway in MEF (Tsc2-/-, p53-/-) Cells (AID 2666).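 Note: percent of cells scored positive for phospho-rpS6 Ser235/236 immunostaining by imaging.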 The conditions noted are these: at 38.3 µM (top of the series). The essentials: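 Inhibition of rpS6 phosphorylation is measured by immunofluorescence imaging in empty-vector Tsc2-/-, p53-/- mouse embryonic fibroblasts after 24 hrs compound exposure at 37 degree Celsius. Results are reported as % positive cells per well.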

Test [6] in a line: High Content Imaging Cell-Based qHTS for Inhibitors of the mTORC1 Signaling Pathway in MEF Cells (AID 2667).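 Note: Tsc2-/- p53-/- MEFs stably re-expressing wild-type Tsc2 exposed 24 h.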 Summed up:
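Fixed-cell imaging of phospho-S6 (Ser235/236, Alexa-488) after 24 hrs of compound treatment at 37 degree Celsius. Signal was normalized to Hoechst, and thresholds from the highest and lowest wells split cells into % active versus % non-active.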

Test [7] is described as follows: Cytometry Cell-Based qHTS for Inhibitors of the mTORC1 Signaling Pathway in MEF cells (AID 2668).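 Note: Tsc2-/- p53-/- mouse embryonic fibroblasts stably re-expressing wild-type Tsc2; percent cells positive for phospho-rpS6 Ser235/236 relative to propidium iodide stain.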 The essentials: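 MEFs (Tsc2-/-, p53-/- stably expressing WT Tsc2) treated 24 h at 37 degree Celsius, fixed, stained with Alexa-488 anti-phospho-rpS6 Ser235/236 and propidium iodide; Acumen laser scanning. Reported as % positive cells, phospho-S6 normalized to PI.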

A short description of test [8]: Validation screen for small molecules that induce DNA re-replication in MCF 10A normal breast cells (AID 463097). Note: nearly all actives have a fitted effect of over 60% in size. Summed up: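 MCF 10A cells exposed to compound 48 hr at 37 C, 5% CO2, then Hoechst-stained 40 min. Laser-scanning imaging of nuclear DNA content (405 nm ex, 500-530 nm em); re-replication scored as rise in nuclei with elevated fluorescence intensity.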

The target in test [9] is Ubiquitin carboxyl-terminal hydrolase 2 (Homo sapiens) (UniProt O75604). Kind of test: qHTS Validation Assay for Inhibitors of Ubiquitin-specific Protease USP2a Using CHOP2 as the Reporter (AID 463106). The essentials: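 Inhibition is expressed relative to NEM as the full-inhibition control, with concentration-response curves classed by fit quality, magnitude and activity. Enzyme (USP2 core, 10nM) meets 25nM Ub-CHOP2 after compound preincubation; readings are taken at 60min.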

Test [10] deals with DNA polymerase III PolC-type (Bacillus subtilis (strain 168)) (UniProt P13267). Kind of test: qHTS Validation Assay for the Inhibitors of DNA Replication in Gram-Positive Bacteria (AID 485295).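 Note: PicoGreen fluorescence of double-stranded DNA made on primed circular M13 template.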 The essentials:
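Reconstituted B. subtilis Pol III holoenzyme (PolC, beta clamp, SSB, primase) preincubated with compound, then M13Gori single-stranded circular template with dNTPs/NTPs added; room temperature reaction. Stopped with EDTA/PicoGreen; dsDNA fluorescence read, EDTA as full-inhibition control.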

Test [11] deals with Tumor susceptibility gene 101 protein (Homo sapiens) (UniProt Q99816). The test can be described thus: qHTS Validation Assay for Iinhibitors of HIV-1 Budding by Blocking the Interaction of PTAP/TSG101 (AID 485342; calls by dose curve). The essentials:
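Tsg101 binding domain (10 uM) with FITC-labeled PTAP peptide (50 nM) in HEPES pH 7.5 buffer, 20 min at r.t. with compounds. Binding measured by fluorescence polarization.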

In test [12] the target is Beta-2 adrenergic receptor (Homo sapiens) (UniProt P07550). The test can be described thus: qHTS validation assay of beta-arrestin-biased ligands of beta2-adrenergic receptor (AID 485366). The essentials: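 Agonism was measured as beta-arrestin recruitment to recombinant beta2-AR, releasing tTA to drive luciferase. Cells were exposed for 18 hr at 37 degrees C to a series up to 46 microM. %Activity from corrected luminescence gave concentration-response curves.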
Chain of Beta-2 adrenergic receptor (Homo sapiens) (P07550 whole entry, looked up): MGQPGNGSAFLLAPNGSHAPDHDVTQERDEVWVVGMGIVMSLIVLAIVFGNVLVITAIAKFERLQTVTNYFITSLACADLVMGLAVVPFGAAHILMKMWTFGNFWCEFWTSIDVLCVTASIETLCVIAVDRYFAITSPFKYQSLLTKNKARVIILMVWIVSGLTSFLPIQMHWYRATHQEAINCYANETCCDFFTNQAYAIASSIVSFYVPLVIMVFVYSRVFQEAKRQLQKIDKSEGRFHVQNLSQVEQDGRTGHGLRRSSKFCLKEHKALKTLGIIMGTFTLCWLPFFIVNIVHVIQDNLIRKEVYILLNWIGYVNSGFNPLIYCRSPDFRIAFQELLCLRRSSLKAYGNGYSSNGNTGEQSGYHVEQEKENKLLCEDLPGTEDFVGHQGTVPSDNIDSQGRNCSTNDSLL

Test [13] deals with ATP-dependent 6-phosphofructokinase (Trypanosoma brucei brucei) (UniProt O15648). Kind of test: qHTS Validation Assay to Find Inhibitors of T. brucei phosphofructokinase (AID 485368). The conditions noted are these: T. brucei PFK enzyme assay, qHTS 7-point titration; at 57.5 µM (top of the series). The essentials:
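ADP-Glo luminescence, two-step: residual ATP depleted, then ADP converted to ATP for luciferase. Enzyme 1.25 nM, F6P 0.5 mM, ATP 0.1 mM, pH 8.0 TEA buffer, 45 min RT. Curves fitted and classed by quality and efficacy.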

For test [14], the target named is Thioredoxin reductase 1, cytoplasmic (Rattus norvegicus) (UniProt O89049). The test can be described thus: qHTS Assay for Substrates of Mammalian Selenoprotein Thioredoxin Reductase 1 (TrxR1) (AID 488772).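 Note: a drop in NADPH fluorescence below the no-compound background marks a TrxR1 substrate.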 The essentials: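 In this dual-purpose format, potential substrates are identified from the first fluorescence read after selenite addition, not from the 8-minute delta. Rat enzyme is preincubated with NADPH and then with compound at ~22 deg C.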
Chain of Thioredoxin reductase 1, cytoplasmic (Rattus norvegicus) (O89049 whole entry, looked up): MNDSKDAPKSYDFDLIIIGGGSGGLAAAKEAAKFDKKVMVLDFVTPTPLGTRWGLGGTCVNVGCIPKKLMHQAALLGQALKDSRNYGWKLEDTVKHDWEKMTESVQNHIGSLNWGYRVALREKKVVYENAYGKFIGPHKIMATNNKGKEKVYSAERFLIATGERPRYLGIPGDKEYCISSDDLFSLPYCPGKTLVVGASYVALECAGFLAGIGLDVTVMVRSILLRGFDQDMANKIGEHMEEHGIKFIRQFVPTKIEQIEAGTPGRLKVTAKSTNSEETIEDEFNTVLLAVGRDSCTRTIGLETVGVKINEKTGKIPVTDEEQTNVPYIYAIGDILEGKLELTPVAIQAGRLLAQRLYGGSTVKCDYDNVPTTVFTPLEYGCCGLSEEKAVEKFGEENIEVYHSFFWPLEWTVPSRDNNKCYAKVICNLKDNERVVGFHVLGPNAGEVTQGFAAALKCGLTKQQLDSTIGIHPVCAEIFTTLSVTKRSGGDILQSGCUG

The target is the same in test [15]. Kind of test: qHTS Assay for Inhibitors of Mammalian Selenoprotein Thioredoxin Reductase 1 (TrxR1) (AID 488773).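 Note: drop in NADPH fluorescence over an 8 min run after selenite addition; nearly all actives have a fitted effect of over 40% in size.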 The essentials: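 Inhibition is scored from the loss of NADPH fluorescence between first and last reads of an 8-min kinetic run. Selenite (400 uM) was the substrate, added after 15 min compound preincubation at room temperature.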
For test [16], the target named is Flap endonuclease 1 (Homo sapiens) (UniProt P39748). The test can be described thus: qHTS Validation Assay for the Inhibitors of Human Flap endonuclease 1 (FEN1) (AID 488816). The essentials:
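Steps: add FEN1 (10 nM reagent) or buffer only; pin compounds; hold 15 min at room temperature; start with substrate, 50 nM final; read at 0 and 15 min; correct, normalize and fit a four-parameter Hill curve.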

Test [17] concerns the target M-phase phosphoprotein 8 (Homo sapiens) (UniProt Q99549). Kind of test: qHTS Validation Assay for Inhibitors for MPP8 Chromodomain Interactions with Methylated Histone Tails (AID 488949). Note: top concentration of the series differs between compounds; nearly all actives have a fitted effect of over 55% in size. Summed up: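 MPP8 (50 nM) was pre-bound to 50 nM biotinylated H3(1-18)K9me3 peptide in PBS pH 7.4 with 0.01% Tween-20. Compounds were then added for 30 min at room temperature, and complex disruption was read by AlphaScreen with streptavidin donor and nickel-chelate acceptor beads.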

For test [18], the target named is Endonuclease 4 (Escherichia coli (strain K12)) (UniProt P0A6C1). Kind of test: Counterscreen for APE1 Inhibitors: qHTS Assay for Inhibitors of Endonuclease IV (AID 2565). Summed up: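 Measured as reaction progress, the fluorescence gain between first and third kinetic reads after adding 50 nM TAMRA/BHQ-2 THF duplex to 2 nM enzyme preincubated 15 min with compound; 2 mM MgCl2, pH 7.5.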

Test [19] concerns the target DNA repair nuclease/redox regulator APEX1 (Homo sapiens) (UniProt P27695). The test can be described thus: Confirmation qHTS Assay for Inhibitors of the Human Apurinic/apyrimidinic Endonuclease 1 (APE1) (AID 2572). Note: potency is the fitted concentration of half-maximal effect; nearly all actives have a fitted effect of over 30% in size. The conditions noted are these: purified APE1, fluorogenic abasic-site DNA cleavage. The essentials:
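APE1 endonuclease activity was assessed as fluorescence released when the enzyme nicked a quenched abasic-site duplex (50 nM final). Compounds were preincubated with enzyme 15 min at room temperature before substrate addition.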

Test [20] shares this target. The test can be described thus: qHTS FP-Based Assay for Inhibitors of the Human Apurinic/apyrimidinic Endonuclease 1 (APE1) (AID 2573).

Chain of M-phase phosphoprotein 8 (Homo sapiens) (Q99549 whole entry, looked up): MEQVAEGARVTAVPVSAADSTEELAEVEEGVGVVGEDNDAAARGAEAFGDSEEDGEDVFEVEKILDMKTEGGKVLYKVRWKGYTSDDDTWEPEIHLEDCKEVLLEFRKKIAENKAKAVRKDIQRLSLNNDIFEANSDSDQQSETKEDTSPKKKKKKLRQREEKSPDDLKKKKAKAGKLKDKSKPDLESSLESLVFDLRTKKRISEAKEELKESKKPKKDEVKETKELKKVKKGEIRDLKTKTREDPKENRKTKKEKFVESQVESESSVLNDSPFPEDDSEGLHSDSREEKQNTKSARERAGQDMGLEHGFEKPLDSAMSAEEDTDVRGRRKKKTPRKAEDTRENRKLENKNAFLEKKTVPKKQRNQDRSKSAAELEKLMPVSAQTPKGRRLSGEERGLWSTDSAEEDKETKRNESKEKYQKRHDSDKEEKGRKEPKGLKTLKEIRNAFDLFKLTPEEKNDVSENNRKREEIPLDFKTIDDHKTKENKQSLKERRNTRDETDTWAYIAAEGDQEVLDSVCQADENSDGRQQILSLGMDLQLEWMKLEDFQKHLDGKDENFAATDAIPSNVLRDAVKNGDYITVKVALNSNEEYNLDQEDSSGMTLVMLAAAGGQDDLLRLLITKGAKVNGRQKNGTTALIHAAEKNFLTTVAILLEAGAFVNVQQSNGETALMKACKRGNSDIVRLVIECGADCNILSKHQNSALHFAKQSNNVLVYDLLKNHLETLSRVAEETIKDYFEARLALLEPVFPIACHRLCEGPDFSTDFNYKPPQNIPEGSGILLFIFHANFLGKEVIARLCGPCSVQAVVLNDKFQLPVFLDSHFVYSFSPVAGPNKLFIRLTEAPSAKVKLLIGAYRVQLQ
Chain of Ferritin light chain (Equus caballus) (P02791 2-175 limits assumed): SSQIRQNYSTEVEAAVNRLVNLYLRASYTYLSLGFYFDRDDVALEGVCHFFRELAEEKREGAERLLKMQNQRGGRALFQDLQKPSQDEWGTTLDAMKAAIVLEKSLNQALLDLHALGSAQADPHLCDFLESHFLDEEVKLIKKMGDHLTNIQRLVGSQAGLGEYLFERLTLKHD
Chain of DNA repair nuclease/redox regulator APEX1 (Homo sapiens) (P27695 whole entry, looked up): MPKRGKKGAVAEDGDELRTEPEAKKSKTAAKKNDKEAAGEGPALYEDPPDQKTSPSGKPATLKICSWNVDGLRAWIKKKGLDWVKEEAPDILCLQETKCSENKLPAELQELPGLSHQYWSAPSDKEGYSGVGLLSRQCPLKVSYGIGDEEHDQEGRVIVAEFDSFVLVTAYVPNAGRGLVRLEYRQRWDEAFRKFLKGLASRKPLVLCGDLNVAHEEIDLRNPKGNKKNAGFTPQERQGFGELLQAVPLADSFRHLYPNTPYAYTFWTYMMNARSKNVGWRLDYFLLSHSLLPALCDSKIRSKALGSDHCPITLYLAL
Chain of Flap endonuclease 1 (Homo sapiens) (P39748 whole entry, looked up): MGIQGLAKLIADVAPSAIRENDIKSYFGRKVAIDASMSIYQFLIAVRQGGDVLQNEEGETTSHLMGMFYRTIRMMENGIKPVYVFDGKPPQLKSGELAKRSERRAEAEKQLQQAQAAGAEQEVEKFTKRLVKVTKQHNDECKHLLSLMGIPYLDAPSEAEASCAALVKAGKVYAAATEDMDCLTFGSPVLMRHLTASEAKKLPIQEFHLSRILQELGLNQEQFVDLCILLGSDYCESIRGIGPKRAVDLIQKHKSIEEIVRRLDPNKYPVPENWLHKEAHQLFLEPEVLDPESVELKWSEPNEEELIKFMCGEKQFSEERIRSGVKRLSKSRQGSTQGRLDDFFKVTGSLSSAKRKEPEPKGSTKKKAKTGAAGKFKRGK

For `CN1Cc2c(N)cccc2C(c2ccccc2)C1` (stereo not given), the result in test [1], in test [2], in test [3], in test [4], in test [5] and in [6] was inactive. For the same molecule, the molecule was called inactive in test [7], in test [8], in [9], in test [10], in [11] and in test [12]. Also, the result in [13], in [14], in [15], in [16] and in test [17] was inactive.
Turning to `Oc1cc(O)c2c(c1)OC(c1ccc(O)c(O)c1)C(O)C2` (stereo not given), the molecule was called inactive in test [18] and in [20]. In test [19], the Potency was 2510 nM (active).
On to `CC[N+](C)(C)Cc1ccccc1Br`, for which the call in test [1], in [2], in test [3], in [8] and in test [17] was inactive.
